# Screening data from PubChem.
# Most compounds without a hit are left out; they make up all but 4.1% or so of the library.
# hcDAF12 agonist – activators of H. contortus DAF-12 nuclear receptor; 370,000 tested, 1.4% active; AID 652067; HEK293 hcDAF-12 lit1-tk-luc reporter, luminescence; 0% DMSO, 100% Δ7-dafachronic acid; activation, % at 6.8 µM;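 active = activation above the mean of all tested compounds plus 3 SD, cut at about 5.5% in these data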;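 note: 100% = response to 3 µM Δ7-dafachronic acid high control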
# DAX1 inh-1 – inhibitors of human orphan nuclear receptor DAX1 (NR0B1) | inhibition, % at 6.75 µM | 340,000 tested, 0.99% active | AID 504766 | HEK293 Gal4-DAX1 luciferase reporter, luminescence | P51843;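 active = inhibition above the mean over all tested compounds plus 3 SD, cut at about 4.2% in these data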;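 note: 0% = DAX1-transfected cells with DMSO and 100% = empty-vector control cells with DMSO; inhibition shows as a rise in luminescence from relieved DAX1 repression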
# ssDAF12 agonist – S. stercoralis DAF-12 activation, primary screen. 370,000 tested, 1% active. HEK293 ssDAF-12/GRIP1 lit1-tk-luc reporter, luminescence; % of 3 µM dafachronic acid response. activation, % at 6.8 µM. AID 652126;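 active = activation above the mean over all tested compounds plus 3 SD, cut at about 0.9% in these data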;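 note: 0% = DMSO-only wells and 100% = 3 µM delta7-dafachronic acid wells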
# DAX1 inh-2 – blocks DAX1 repression of SF-1 activated StAR promoter; inhibition, % at 6.8 µM; 370,000 tested, 1.1% active; HEK293T StAR-luciferase reporter, SF-1/DAX-1 repression relief; AID 652010;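 active = inhibition above the mean over all tested compounds plus 3 SD, cut at about 3.6% in these data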;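 note: 0% = DAX-1 cells with DMSO and 100% = cells lacking DAX-1 with DMSO; higher inhibition means more luminescence from relief of DAX-1 repression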
# hgDAF12 agonist – hgDAF-12 agonism, primary luciferase screen; HEK293 GAL4-hgDAF12 UAS-luciferase reporter, agonist luminescence; normalized to butyrate control; 370,000 tested, 1.8% active; activation, % at 6.8 µM; AID 687014;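 active = activation above a cutoff set at the mean of all screened compounds plus 3 SD, cut at about 10% in these data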;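 note: 0% = DMSO wells and 100% = sodium butyrate wells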
# hgDAF12 ag – hgDAF-12 agonism, confirmation assay | activation, % at 6.8 µM | 3,300 tested, 80% active | AID 743050 | HEK293 GAL4-hgDAF12 luciferase reporter, agonist mode; percent of butyrate response | shares compounds with hgDAF12 agonist;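 active = mean activation over triplicate wells above the hit cutoff derived from the earlier primary screen, cut at about 11% in these data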;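 note: 0% = DMSO low control and 100% = 2 mM sodium butyrate high control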
# LXR ag 2 – LXR-beta agonism as DAF-12 counter-screen; shares compounds with hgDAF12 agonist; HEK293 Gal4-LXR luciferase reporter, 24 h; activation, % at 6.8 µM; 3,300 tested, under 10 active; AID 743051;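 active = mean activation of the triplicate above a set limit carried over from the primary screen, none filed active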
# Target sequence (P55055 whole entry, looked up, the tested form may be a part): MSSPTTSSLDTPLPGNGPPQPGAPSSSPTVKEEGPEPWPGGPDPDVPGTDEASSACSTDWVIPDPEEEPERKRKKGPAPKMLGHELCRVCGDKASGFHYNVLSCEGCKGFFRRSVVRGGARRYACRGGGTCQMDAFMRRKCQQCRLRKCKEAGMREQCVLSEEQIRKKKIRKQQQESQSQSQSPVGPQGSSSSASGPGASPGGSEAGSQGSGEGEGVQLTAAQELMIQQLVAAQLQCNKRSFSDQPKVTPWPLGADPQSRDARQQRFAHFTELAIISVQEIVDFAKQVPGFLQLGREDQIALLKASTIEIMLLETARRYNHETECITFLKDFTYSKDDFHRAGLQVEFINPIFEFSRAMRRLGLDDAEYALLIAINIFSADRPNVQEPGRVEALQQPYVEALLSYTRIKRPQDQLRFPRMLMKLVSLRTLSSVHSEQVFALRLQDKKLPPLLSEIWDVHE
# Active calls of the source: *; · = no result shown.
SMILES,hcDAF12 agonist,DAX1 inh-1,ssDAF12 agonist,DAX1 inh-2,hgDAF12 agonist,hgDAF12 ag,LXR ag 2
COc1cccc(C(=O)Nc2ccc(C3CC3(Cl)Cl)cc2)c1 (stereo unspecified),2,0,1.2*,3,19*,18*,1
COc1ccc(Oc2cnn(-c3ccccc3)c(=O)c2Br)cc1,-1,-1,-1,-2,56*,1,0
CSCCn1c(C(C)(C)C)cc(C(=O)O)c1C,0,1,-1,0,-1,·,·
CC(COc1cccc(Cl)c1)CN1CCC(C(O)(c2ccccc2)c2ccccc2)CC1 (stereo unspecified),-1,·,-1,0,3,·,·
O=C(NC1CC1)C1=C[C@H](c2c[nH]c3ccccc23)C[C@H](OCCCCO)O1,1,1,0,0,0,·,·
CSc1ccc(-c2cc(=O)c3ccccc3o2)cc1,10*,1,3.1*,3.9*,18*,18*,1
COc1cc(Cl)ccc1OCc1cc(C(=O)N2CCN(C)C(=O)[C@@H]2C)no1,5.8*,3,0,3,14*,13*,0
Nc1nnc(-c2ccccc2F)s1,1,·,-1,1,3,·,·
O=C(N[C@@H](Cc1cccnc1)C(=O)N1CCC[C@H]1C(=O)NC1CCCC1)C1CCCC1,1,·,-1,0,1,·,·
Cc1nn(Cc2c(F)c(F)c(F)c(F)c2F)c(C)c1NC(=O)c1cccc(COc2ccc(Cl)cc2)c1,1,-1,-1,1,15*,6,0
COC(=O)C(C)(C)c1cccnc1C#N,0,0,-1,0,0,·,·
CCOC(=O)C(=O)N=Nc1c(O)n(C)c2ccccc12,3,1,-1,1,-1,·,·
CCc1ccc(NC(=O)c2cnccn2)cc1,3,3,1,3,15*,13*,1
COc1ccccc1C=NN=C(N)C(N)=NN=Cc1ccccc1OC,0,-1,0,-1,2,·,·
NC(=O)CC(NC(=O)Cc1cccc2ccccc12)c1ccc(N2CCN(c3ccccn3)CC2)c([N+](=O)[O-])c1 (stereo unspecified),-2,2,-1,-1,-1,·,·
Cc1csc(NC(=O)CSc2nsc(SCC(=O)Nc3nc(C)cs3)c2C#N)n1,4,2,0,3,18*,15*,1
Cc1cc(-c2nc3cccnc3s2)ccc1NS(=O)(=O)c1cccs1,6.5*,1,1,4.4*,14*,13*,0
COc1ccc(Cn2c(/C=C/c3ccccc3)nc3ccccc32)cc1,6.4*,2,1,3.8*,18*,20*,1
Cc1ccc(Cl)c(OCC(=O)Nc2ccc3c(c2)OCCO3)c1,1,4,-1,2,14*,15*,1
COc1ccc(C(=O)Cn2nnc(-c3ccccc3F)n2)cc1,-2,2,-1,0,1,·,·
COC(=O)C1CN(Cc2ccc(F)cc2)CCS(=O)(=O)N1Cc1ccccc1 (stereo unspecified),-2,·,0,-1,-3,·,·
CC(=O)C(/C=N/c1cc(-c2ccc(C)cc2)nn1-c1ccccc1)=C(\C)O,5.6*,1,1.1*,3,19*,10,0
COC(=O)N1C[C@H](OC(=O)c2ccc(-c3ccccc3)cc2)[C@H]2C[C@@H]1c1ccccc1O2,1,·,-1,0,2,·,·
COc1cc(/C=N/NC(=O)c2ccccn2)cc2c1OCO2,3,3,0,2,14*,7,0
COc1ccc2cc(-c3ccn[nH]3)ccc2c1,4,3,1,1,14*,15*,1
O=C(Nc1cccc2ccccc12)OCc1ccccc1,3,1,0,1,17*,6,0
O=C(Nc1cccc(Cl)c1Cl)c1csc([C@H]2C[C@H](O)[C@@H](CO)O2)n1,5,·,0,2,15*,13*,1
CCOC(=O)[C@]12CCCCC/C=C\1N(Cc1ccc(OC)cc1)C(=O)[C@H]2CC(=O)NCC12CC3CC(CC(C3)C1)C2,-1,·,-1,0,-2,·,·
CCOC(=O)c1cnc2c(N=Nc3cccc(Cl)c3)c(N)nn2c1N,1,·,-1,0,1,·,·
O=C(/C=C/c1cccc(F)c1)Nc1nccs1,5,2,0,3,15*,15*,1
